Laboratory results: PubChem BioAssay (NCI)
About 83,000 compounds went through this panel and 20% of them were active in at least one assay; those are over-represented in the sample as a whole.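 Activity criterion: percent growth below 10, measured after cells in 96-well plates were exposed to a single compound concentration for 48 hours.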 Unmarked numbers belong to inactive results. Active and inactive are the calls of the source.

Test system: HL-60(TB) leukemia
Test: NCI-60 one-dose screen, 48 h (100 = growth as untreated, 0 = no growth, -100 = all killed)
Details: 10 µM unless noted

Row | Compound | growth
1 | COC(=O)c1ccc(C)cc1 | 106%
2 | Fc1cc(Nc2ccc3c(OCCCN4CCOCC4)cccc3n2)ccc1Cl | 39.1%
3 | O=[N+]([O-])c1ccccc1C(O)Cc1ccc2ccccc2n1 (stereo not given) | 107%
4 | COc1cc(N=Nc2cc(Cc3ccc(N(C)C)cc3)c(N)cc2N(C)C)c2ncccc2c1 | -55.5% (active)
5 | COc1cc(-c2nc3ccccc3o2)cc(CN2CCN(c3ccccc3)CC2)c1O | 71.3%
6 | COc1cccc(C2=NN3C(C2)c2ccccc2OC3c2ccc(/C=C3\SC(=O)NC3=O)cc2)c1 (stereo not given) | 100%
7 | CCCCCCCCCCCCCCCCOCCCOP(=O)(O)C1CCCN(O)C1=O (stereo not given) | -13.6% (active)
8 | CCOC(=O)C1C(=O)C(=O)N(C(C)C)C1C(=O)OCC (stereo not given) | 123%
9 | CCSc1ccnc(N)n1 | 108%
10 | CCC#CC[C@H](O)C/C=C1/C(=O)C=C[C@@H]1C/C=C\CCCC(=O)OC | 2.22% (active)
11 | C/C=C/C1=CN2C(=O)c3cc(OC4OC(C)C(NC)C(C)(O)C4O)c(C)c(O)c3N=C[C@@H]2C1 (stereo not given in full) | -4.33% (active)
12 | CC(/C=C/C=C(\C)[C@H](O)[C@H](C)C(=O)O[C@H]1C[C@H](C)C=C2C=C[C@@]3(C)O[C@@H](O)CC(=O)[C@]3(C)[C@H]21)=C\C=C\C(=O)O | 34%
13 | O=C(O)CC1Cc2ccccc2C1C(=O)O (stereo not given) | 65%
14 | Cc1ccc(C(=O)COc2cccc(/C=C3\Oc4ccccc4C3=O)c2)cc1 | 78.7%
15 | CCOC(=O)c1sc2nc(-c3cc(OC)c(OC)c(OC)c3)nc(N3CCOCC3)c2c1C | 24.7%
16 | O=C(Nc1cccc(Cn2c(=O)[nH]c3ccc(Oc4ncccn4)cc3c2=O)c1)c1cccc(F)c1 | 89.9%
17 | CCN(CC)CC(C)Nc1ccc([N+](=O)[O-])c2sc3ccccc3c(=O)c12 (stereo not given) | -26.2% (active)
18 | COc1ccc2c(c1)c(-c1nc(-c3cn(C)c4ccncc34)cs1)cn2C | 81.7%
19 | O=c1ccn(Cc2cn(-c3c4ccccc4nc4ccccc34)nn2)c(=O)[nH]1 | 75.7%
20 | O=Cc1ccc(O)c(O)c1 | 88%
21 | CCN(CC)CCNCC(O)Cc1ccc(OC)cc1 (stereo not given) | 59.1%
22 | CC(C)(C)[Si](C)(C)OC1[C@@H](COC(=O)NC(=O)CCl)O[C@@H](n2cnc3c(N)ncnc32)[C@H]1O[Si](C)(C)C(C)(C)C (stereo not given in full) | -48.3% (active)
23 | C=C1C(=O)O[C@H]2[C@H]1CC/C(COC(=O)NCc1c[nH]c3ccc(Br)cc13)=C\CC[C@@]1(C)O[C@@H]21 | -26.9% (active)
24 | O=C(Cc1nc2cc(Cl)c(Cl)cc2nc1CC(=O)c1ccccc1)c1ccccc1 | 29.7%
25 | N#CN1CC[C@H](C(=O)Nc2ncc(-c3ccncc3)s2)C1 | -28.5% (active)
26 | CCOC(=O)c1ccc(Nc2sc(C(=O)c3cccc([N+](=O)[O-])c3)c(N)c2C#N)cc1 | 4.04% (active)
27 | CC/C(=C\c1ccc(OC)cc1)C(=O)c1ccc(OC)cc1 | 131%

Row | Compound | growth
28 | O=C1NC(=C(Cl)Cl)/C(=N/S(=O)(=O)NCCc2c[nH]c3ccccc23)N1 | 50.2%
29 | COc1cccc(-c2cn3c(ccc4ccccc43)n2)c1 | 6.28% (active)
30 | CC1(C)N=C(N)N=C(N)N1c1cccc(OCCOc2cccc([N+](=O)[O-])c2)c1 | 17.6%
31 | CN(C)CCCC1(c2ccc(F)cc2)OCc2cc(-c3ccc(C(F)(F)F)nc3)ccc21 (stereo not given) | 43.1%
32 | O=C(/C=C/c1cccc(Cl)c1)c1cccc(OCCCOc2cccc(C(=O)/C=C/c3cccc(Cl)c3)c2)c1 | 93.1%
33 | CN(C)CCOC(=O)Nc1nc2ccc(Sc3ccccc3)cc2[nH]1 | -6.29% (active)
34 | COc1cc(C2CC(c3ccc(Nc4ccnc5cc(Cl)ccc45)cc3)=NN2c2ccc(Cl)cc2)cc(OC)c1OC (stereo not given) | 40.3%
35 | CCOC(=O)C1=C(C(=O)c2ccc(Br)cc2)C(c2ccc(Br)cc2)NC(=S)N1 (stereo not given) | 117%
36 | CCCCCCCC/C=C\CCCCCCCCOc1cccc(CC(=O)NCC[N+]2(C)CCCC2)c1 | 49.3%
37 | CCN(CCNc1ccc(C)c2sc3ccccc3c(=O)c12)CC(C)(C)O | 43.5%
38 | O=C(OCC1OC(n2cc(C(F)(F)F)c(=O)[nH]c2=O)CC1OC(=O)c1ccc([N+](=O)[O-])cc1)c1ccc([N+](=O)[O-])cc1 (stereo not given) | 62.7%
39 | COC1=CC(=O)C(OC)=C(O)C1=O | 107%
40 | Cc1ccc2nc(NC(=O)CSc3nc(-c4ccccc4)c(C#N)c4nnnn34)sc2c1 | 99.5%
41 | NC(=O)c1ccc(N=C(N)N=C(N)N)cc1 | 98.7%
42 | CCNC(=O)Oc1ccc(/C(=C(\C)c2ccccc2)c2ccc(OCCN3CCCCC3)cc2)cc1 | 45.5%
43 | Cc1ccc(N=CNN=C(N)N)cc1 | 87.9%
44 | COc1ccc(/C=C(/C2=NCCN2)n2ccc3ccccc32)cc1 | 92%
45 | O=C(NCc1ccccc1)c1cccc([N+](=O)[O-])c1 | 101%
46 | CCOC(=O)c1c(C)cc(=O)oc1C | 105%
47 | c1ccc2cc(C[n+]3ccn(CCCCCCn4cc[n+](Cc5ccc6ccccc6c5)c4)c3)ccc2c1 | 87.9%
48 | CCOC(=O)NCCCC(=O)NCCc1ccccc1 | 102%
49 | Cc1cccc(Cl)c1NC(=O)c1ccc2nc(NC(=O)NC3CCN(C)CC3)sc2c1 | 123%
50 | CCN(CC)c1cc(/C=C/c2ccc(OC)c(OC)c2)nc2cc(F)c(F)cc12 | 112%
51 | O=S(=O)(Nc1cccc(Cl)c1)c1ccc(-c2cnc(C3CC3)o2)cc1 | 2.04% (active)
52 | C=CCn1c(SCC(=O)Nc2ccc(C(=O)/C=C/c3ccc(OC)cc3)cc2)nnc1-c1ccc(OC)c(OC)c1 | 58.5%
53 | CCN(CC)CCOC(COc1cc(C)cc(C)c1)COc1cc(C)cc(C)c1 | 20.3%
54 | CCCCOc1ccc(NC(=O)n2nc(NC(C)=O)c3cc(NC(C)=O)ccc32)cc1 | 72.9%

Row | Compound | growth
55 | COC(=O)c1c2c(c(C)[n+]([O-])c1C)C(=O)C=C(NCc1ccc(F)c(Cl)c1)C2=O | -28.9% (active)
56 | COc1ccc(OC)c(NC(=O)c2sc3nc4c(cc3c2N)C(=O)CCC4)c1 | 88.4%
57 | Cc1ccc(N)cc1F | 120%
58 | COc1ccc(C2C(N)=NNC2c2cccc(O)c2)cc1 (stereo not given) | 97.9%
59 | O=C1Nc2ccc(Cl)cc2/C1=N/c1nc(-c2ccc(F)cc2)cs1 | -36.7% (active)
60 | Cc1ccc(S(=O)(=O)Oc2ccc(NC(=O)c3ccc(Cl)cc3)cc2)cc1 | 89.2%
61 | Brc1ccc(-c2nc3ccccc3s2)cc1 | 99.6%
62 | Nc1ccc(C(=O)Nc2cccc(C(=O)Nc3ccc4c(O)c(N=Nc5ccc(N=Nc6ccc(S(=O)(=O)O)cc6)cc5)c(S(=O)(=O)O)cc4c3)c2)cc1 | 89.1%
63 | COc1ccc(-c2[nH]c3ccc(OC)cc3c2C=C(C#N)C#N)cc1 | -43.1% (active)
64 | Cc1cc([C@@H](C)Nc2ccccc2C(=O)O)c2nc(N3CCOCC3)cc(=O)n2c1 | 26.7%
65 | CNC(=O)c1cc(Oc2ccc3nc(NC(=O)Nc4ccc(Cl)c(Cl)c4)sc3c2)ccn1 | 78.8%
66 | Clc1ccc2c(c1)N(c1ncnc3ccc(-c4cnc5[nH]ccc5c4)cc13)CC2 | 16.3%
67 | O=C1C=CC2(O)OC/C(=C\c3ccccc3)C(O)=C2C1=O (stereo not given) | 4.63% (active)
68 | COC(=O)c1nc(=S)[nH]c(C(=O)OC)c1C(=O)c1ccccn1 | 97.9%
69 | COc1cc(/C=C/C(=O)/C=C(O)/C=C/c2ccc(OC(=O)C34CC5CC(CC(C5)C3)C4)c(OC)c2)ccc1OC(=O)C12CC3CC(CC(C3)C1)C2 | 104%
70 | CC(C)c1ccc(C(=O)Nc2nc3ccc(O)c(CN(C)C)c3s2)cc1 | 76.8%
71 | O=C1C=C[C@H](O)[C@@]2(CO)O[C@@H]12 | -24.4% (active)
72 | N#Cc1c(-c2ccc(Cl)cc2)nc(N=Nc2c(O)[nH]c3ccc(Cl)cc23)nc1N1CCOCC1 | 104%
73 | CC1(C)N=C(N)N=C(N)N1c1ccc(CCc2ccccc2)c(Cl)c1 | 2.09% (active)
74 | C=C1C(=O)O[C@H]2[C@H]1CC/C(COC(=O)N[C@@H](Cc1c[nH]c3ccccc13)C(=O)OC)=C\CC[C@@]1(C)O[C@@H]21 | -52.6% (active)
75 | CC(=O)N1N=C(c2ccc(Nc3nc(Nc4ccc(F)cc4)nc(Nc4ccc(Cl)cc4)n3)cc2)CC1c1ccc(Cl)cc1 (stereo not given) | 166%
76 | COc1cc2c(cc1[N+](=O)[O-])-c1ccc([N+](=O)[O-])cc1/C2=N\O | 89.5%
77 | CNC(C)[C@H]1CCC2C3CC=C4C(=O)[C@@H](NC(=O)C=C(C)C)CC[C@]4(C)C3CC[C@@]21C (stereo not given in full) | -67% (active)
78 | Oc1ccccc1/C=N/N=C/c1c(O)ccc2ccccc12 | 51%
79 | O=C1/C(=C/c2cn(-c3ccccc3)nc2-c2ccccc2)SC(=S)N1c1ccccc1 | 103%
80 | COC(=O)c1c(C)nc(C)c2c1C(=O)C=C(NCc1ccccc1)C2=O | 81.8%
